Measurements published in PubChem BioAssay AID1159580 (chemical genetic matrix, 2015).
The whole screen tested about 5,500 compounds, of which about 2,000 (36%) were called active. Inconclusive results (about 18%) are left out. No stated cut-off is given here; in the data, active means normalized growth mostly below about 0.91 (no sharp cut-off); inconclusive means no clear call, values can overlap the other calls; inactive means mostly above about 0.92. Some of the results follow.

Assay: chemical genetic growth profiling, strain panel (AID 1159580);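 further: tested at 20 µM; growth read once vehicle control cultures reached saturation at 30 °C; 1 = growth at the plate median or of vehicle wells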
Settings: growth OD
[1] = S. cerevisiae deletion strains, locus YAL013W, strain DEP1, stronger effect = lower value
[2] = S. cerevisiae deletion strains, locus YNL128W, strain TEP1, stronger effect = lower value
[3] = S. cerevisiae deletion strains, locus YPL241C, strain CIN2, stronger effect = lower value
[4] = S. cerevisiae deletion strains, locus YBR021W, strain FUR4, stronger effect = lower value
[5] = S. cerevisiae deletion strains, locus YBR229C, strain ROT2, stronger effect = lower value
[6] = S. cerevisiae deletion strains, locus YCL029C, strain bik1, stronger effect = lower value
[7] = S. cerevisiae deletion strains, locus YDL035C, strain GPR1, stronger effect = lower value
[8] = S. cerevisiae deletion strains, locus YDL074C, strain BRE1, stronger effect = lower value
[9] = S. cerevisiae deletion strains, locus YDL101C, strain DUN1, stronger effect = lower value
[10] = S. cerevisiae deletion strains, locus YDL134C, strain PPH21, stronger effect = lower value
[11] = S. cerevisiae deletion strains, locus YDL185W, strain tfp1, stronger effect = lower value
[12] = S. cerevisiae deletion strains, locus YDL192W, strain arf1, stronger effect = lower value
[13] = S. cerevisiae deletion strains, locus YDR101C, strain arx1, stronger effect = lower value
[14] = S. cerevisiae deletion strains, locus YDR150W, strain NUM1, stronger effect = lower value
[15] = S. cerevisiae deletion strains, locus YDR162C, strain NBP2, stronger effect = lower value
[16] = S. cerevisiae deletion strains, locus YDR318W, strain mcm21, stronger effect = lower value
[17] = S. cerevisiae deletion strains, locus YDR388W, stronger effect = lower value
[18] = S. cerevisiae deletion strains, locus YDR502C, strain sam2, stronger effect = lower value
[19] = S. cerevisiae deletion strains, locus YEL061C, strain CIN8, stronger effect = lower value
[20] = S. cerevisiae deletion strains, locus YER110C, stronger effect = lower value
[21] = S. cerevisiae deletion strains, locus YER155C, strain BEM2, stronger effect = lower value
[22] = S. cerevisiae deletion strains, locus YER167W, strain BCK2, stronger effect = lower value
[23] = S. cerevisiae deletion strains, locus YGL078C, strain dbp3, stronger effect = lower value
[24] = S. cerevisiae deletion strains, locus YGL086W, strain mad1, stronger effect = lower value
[25] = S. cerevisiae deletion strains, locus YGL248W, strain PDE1, stronger effect = lower value
[26] = S. cerevisiae deletion strains, locus YGR078C, strain PAC10, stronger effect = lower value
[27] = S. cerevisiae deletion strains, locus YGR135W, strain pre9, stronger effect = lower value
[28] = S. cerevisiae deletion strains, locus YGR229C, strain SMI1, stronger effect = lower value
[29] = S. cerevisiae deletion strains, locus YGR252W, strain gcn5, stronger effect = lower value
[30] = S. cerevisiae deletion strains, locus YHR030C, strain SLT2, stronger effect = lower value
[31] = S. cerevisiae deletion strains, locus YHR079C, strain IRE1 (second series), stronger effect = lower value
[32] = S. cerevisiae deletion strains, locus YHR094C, strain hxt1, stronger effect = lower value
[33] = S. cerevisiae deletion strains, locus YHR129C, strain ARP1, stronger effect = lower value
[34] = S. cerevisiae deletion strains, locus YHR200W, strain rpn10, stronger effect = lower value
[35] = S. cerevisiae deletion strains, locus YIL066C, strain RNR3, stronger effect = lower value
[36] = S. cerevisiae deletion strains, locus YIL073C, strain SPO22, stronger effect = lower value
[37] = S. cerevisiae deletion strains, locus YIL125W, strain kgd1, stronger effect = lower value
[38] = S. cerevisiae deletion strains, locus YIR030C, strain dcg1, stronger effect = lower value
[39] = S. cerevisiae deletion strains, locus YJL095W, strain BCK1, stronger effect = lower value
[40] = S. cerevisiae deletion strains, locus YJL134W, strain LCB3, stronger effect = lower value
[41] = S. cerevisiae deletion strains, locus YJL168C, strain set2, stronger effect = lower value
[42] = S. cerevisiae deletion strains, locus YJL187C, strain SWE1 (second series), stronger effect = lower value
[43] = S. cerevisiae deletion strains, locus YJR043C, strain POL32, stronger effect = lower value
[44] = S. cerevisiae deletion strains, locus YJR075W, strain HOC1, stronger effect = lower value
[45] = S. cerevisiae deletion strains, locus YKL009W, strain mrt4, stronger effect = lower value
[46] = S. cerevisiae deletion strains, locus YKL068W, stronger effect = lower value
[47] = S. cerevisiae deletion strains, locus YKL085W, strain MDH1 (second series), stronger effect = lower value
[48] = S. cerevisiae deletion strains, locus YKL085W, strain MDH1, stronger effect = lower value
[49] = S. cerevisiae deletion strains, locus YKL190W, strain CNB1, stronger effect = lower value
[50] = S. cerevisiae deletion strains, locus YKR001C, strain vps1, stronger effect = lower value
[51] = S. cerevisiae deletion strains, locus YLR039C, strain RIC1, stronger effect = lower value
[52] = S. cerevisiae deletion strains, locus YLR058C, strain SHM2, stronger effect = lower value
[53] = S. cerevisiae deletion strains, locus YLR102C, strain apc9, stronger effect = lower value
[54] = S. cerevisiae deletion strains, locus YLR262C, strain YPT6, stronger effect = lower value
[55] = S. cerevisiae deletion strains, locus YLR268W, strain sec22, stronger effect = lower value
[56] = S. cerevisiae deletion strains, locus YLR330W, strain CHS5, stronger effect = lower value
[57] = S. cerevisiae deletion strains, locus YLR342W, strain FKS1 (second series), stronger effect = lower value
[58] = S. cerevisiae deletion strains, locus YLR371W, strain rom2, stronger effect = lower value
[59] = S. cerevisiae deletion strains, locus YLR418C, strain cdc73, stronger effect = lower value
[60] = S. cerevisiae deletion strains, locus YML016C, strain PPZ1, stronger effect = lower value
[61] = S. cerevisiae deletion strains, locus YML032C, strain rad52, stronger effect = lower value
[62] = S. cerevisiae deletion strains, locus YML124C, strain tub3, stronger effect = lower value
[63] = S. cerevisiae deletion strains, locus YMR078C, strain ctf18, stronger effect = lower value
[64] = S. cerevisiae deletion strains, locus YMR223W, strain ubp8, stronger effect = lower value
[65] = S. cerevisiae deletion strains, locus YMR263W, strain SAP30, stronger effect = lower value
[66] = S. cerevisiae deletion strains, locus YMR307W, strain GAS1, stronger effect = lower value
[67] = S. cerevisiae deletion strains, locus YNL067W, strain RPL9B, stronger effect = lower value
[68] = S. cerevisiae deletion strains, locus YNL153C, strain GIM3, stronger effect = lower value
[69] = S. cerevisiae deletion strains, locus YNL233W, strain BNI4, stronger effect = lower value
[70] = S. cerevisiae deletion strains, locus YNL250W, strain rad50, stronger effect = lower value
[71] = S. cerevisiae deletion strains, locus YNL271C, strain bni1, stronger effect = lower value
[72] = S. cerevisiae deletion strains, locus YNL298W, strain CLA4, stronger effect = lower value
[73] = S. cerevisiae deletion strains, locus YNL307C, strain MCK1, stronger effect = lower value
[74] = S. cerevisiae deletion strains, locus YNL322C, strain KRE1, stronger effect = lower value
[75] = S. cerevisiae deletion strains, locus YNR052C, strain pop2, stronger effect = lower value
[76] = S. cerevisiae deletion strains, locus YOL006C, strain TOP1, stronger effect = lower value
[77] = S. cerevisiae deletion strains, locus YOL012C, strain htz1
[78] = S. cerevisiae deletion strains, locus YOL147C, strain pex11, stronger effect = lower value
[79] = S. cerevisiae deletion strains, locus YOR061W, strain CKA2, stronger effect = lower value
[80] = S. cerevisiae deletion strains, locus YOR069W, strain VPS5, stronger effect = lower value
[81] = S. cerevisiae deletion strains, locus YOR136W, strain idh2, stronger effect = lower value
[82] = S. cerevisiae deletion strains, locus YOR144C, strain elg1, stronger effect = lower value
[83] = S. cerevisiae deletion strains, locus YOR184W, strain ser1, stronger effect = lower value
[84] = S. cerevisiae deletion strains, locus YOR316C, strain cot1, stronger effect = lower value
[85] = S. cerevisiae deletion strains, locus YPL055C, strain LGE1, stronger effect = lower value
[86] = S. cerevisiae deletion strains, locus YPR119W, strain clb2, stronger effect = lower value
[87] = S. cerevisiae deletion strains, locus YPR141C, strain kar3, stronger effect = lower value
[88] = S. cerevisiae deletion strains, locus YPR163C, strain tif3, stronger effect = lower value
[89] = S. cerevisiae deletion strains, locus YPR167C, strain met16, stronger effect = lower value
[90] = S. cerevisiae deletion strains, strain wtn01, stronger effect = lower value
[91] = S. cerevisiae strains, strain wild type, stronger effect = lower value

Measured: normalized growth

Nc1ncn(C2OC(CO)C(O)C2O)c(=O)n1 (configuration not stated)
inactive: [1] 1.02 | S. cerevisiae deletion strains, locus YAL040C, strain CLN3, stronger effect = lower value 0.999 | S. cerevisiae deletion strains, locus YCL061C, strain MRC1 (second series), stronger effect = lower value 0.999 | S. cerevisiae deletion strains, locus YER002W, strain NOP16, stronger effect = lower value 0.997 | [2] 0.994 | S. cerevisiae deletion strains, locus YNL175C, strain NOP13, stronger effect = lower value 0.992 | S. cerevisiae deletion strains, locus YNL197C, strain WHI3, stronger effect = lower value 1.01 | S. cerevisiae deletion strains, locus YNL224C, strain SQS1, stronger effect = lower value 0.988 | S. cerevisiae deletion strains, locus YOR083W, strain WHI5 (second series), stronger effect = lower value 1 | [3] 1

NCCCCCCNS(=O)(=O)c1cccc2c(Cl)cccc12
inactive: [1] 1 | [4] 1 | [5] 0.982 | [6] 0.983 | [7] 0.989 | [8] 1.02 | [9] 0.991 | [10] 0.985 | [11] 0.986 | [12] 0.996 | [13] 0.997 | [14] 0.987 | [15] 1.01 | [16] 0.973 | [17] 0.99 | [18] 0.984 | [19] 0.995 | [20] 0.99 | [21] 1.01 | [22] 0.979 | [23] 0.998 | [24] 0.958 | [25] 0.968 | [26] 1 | [27] 0.988 | [28] 1.01 | [29] 0.908 | [30] 0.989 | [31] 0.978 | [32] 1 | [33] 1 | [34] 0.979 | [35] 0.996 | [36] 0.957 | [37] 0.997 | [38] 0.992 | [39] 0.988 | [40] 0.995 | [41] 0.994 | [42] 0.993 | [43] 0.971 | [44] 1.02 | [45] 0.953 | [46] 0.999 | [47] 0.991 | [48] 0.991 | [49] 0.996 | [50] 0.983 | [51] 1.01 | [52] 0.988 | [53] 1 | [54] 1.02 | [55] 0.999 | [56] 0.997 | [57] 0.935 | [58] 0.993 | [59] 1 | [60] 0.989 | [61] 0.961 | [62] 0.987 | [63] 0.98 | [64] 0.961 | [65] 1.01 | [66] 0.942 | [67] 1.01 | [2] 1.01 | [68] 1 | [69] 0.996 | [70] 0.981 | [71] 0.997 | [72] 0.983 | [73] 0.965 | [74] 0.995 | [75] 0.974 | [76] 0.955 | [77] 0.747 | [78] 0.994 | [79] 0.995 | [80] 0.988 | [81] 0.991 | [82] 0.993 | [83] 0.961 | [84] 0.986 | [85] 1.04 | [3] 0.998 | [86] 1 | [87] 0.999 | [88] 0.985 | [89] 0.986 | [90] 0.981 | [91] 0.997

Cc1ccc2c(c1)C1(C)CCCC(C)(C(=O)O)C1CC2 (configuration not stated)
inactive: [1] 0.982 | [4] 1.04 | [5] 0.972 | [6] 0.998 | [7] 0.99 | [8] 0.951 | [9] 0.975 | [10] 0.992 | [11] 0.95 | [12] 1 | [13] 1.01 | [14] 0.992 | [15] 0.907 | [16] 1.02 | [17] 1.01 | [18] 0.984 | [19] 0.993 | [20] 0.991 | [21] 1.01 | [22] 1.01 | [23] 0.96 | [24] 1.03 | [25] 0.994 | [26] 0.979 | [27] 0.96 | [28] 0.979 | [29] 1.06 | [30] 1.02 | [31] 1.01 | [32] 0.996 | [33] 1.01 | [34] 1.01 | [35] 0.994 | [36] 1.03 | [37] 0.986 | [38] 0.998 | [39] 1 | [40] 1.01 | [41] 1 | [42] 0.968 | [43] 1.05 | [44] 1.01 | [45] 0.999 | [46] 0.982 | [47] 0.997 | [48] 0.997 | [49] 0.989 | [50] 1.01 | [51] 0.862 | [52] 0.989 | [53] 0.989 | [54] 0.806 | [55] 0.965 | [56] 1 | [57] 1.06 | [58] 1.02 | [59] 0.967 | [60] 0.998 | [61] 1.03 | [62] 1 | [63] 0.994 | [64] 1.03 | [65] 0.973 | [66] 0.976 | [67] 0.974 | [2] 0.949 | [68] 0.957 | [69] 0.993 | [70] 0.972 | [71] 0.994 | [72] 0.968 | [73] 1.01 | [74] 0.997 | [75] 1.02 | [76] 0.956 | [77] 1.15 | [78] 1 | [79] 0.973 | [80] 1 | [81] 1.01 | [82] 1 | [83] 1.05 | [84] 0.999 | [85] 0.946 | [3] 0.997 | [86] 1 | [87] 0.939 | [88] 1 | [89] 0.995 | [90] 0.999 | [91] 0.993
